3 compounds from PubChem BioAssay AID651598 (Sanford-Burnham Center for Chemical Genomics, 2012) can be followed below.

SMILES strings stand for the structures. Values joined by “and” are separate entries in the source; they are usually repeats but may differ in a detail not shown here. Equal entries are not always repeated.

The target in this test is Apelin receptor (Homo sapiens) (UniProt P35414). In words: APJ beta-arrestin recruitment blockade alongside CXCR6 – cell-based, DiscoveRx, panel, CHO-K1, counter-screen for CXCR6 antagonist project, SAR follow-up (AID 651598). As to conditions: CHO-K1 PathHunter beta-arrestin luminescence, antagonist mode; run 5, at 80 µM (top of the series).
Chain of Apelin receptor (Homo sapiens) (P35414 whole entry, looked up): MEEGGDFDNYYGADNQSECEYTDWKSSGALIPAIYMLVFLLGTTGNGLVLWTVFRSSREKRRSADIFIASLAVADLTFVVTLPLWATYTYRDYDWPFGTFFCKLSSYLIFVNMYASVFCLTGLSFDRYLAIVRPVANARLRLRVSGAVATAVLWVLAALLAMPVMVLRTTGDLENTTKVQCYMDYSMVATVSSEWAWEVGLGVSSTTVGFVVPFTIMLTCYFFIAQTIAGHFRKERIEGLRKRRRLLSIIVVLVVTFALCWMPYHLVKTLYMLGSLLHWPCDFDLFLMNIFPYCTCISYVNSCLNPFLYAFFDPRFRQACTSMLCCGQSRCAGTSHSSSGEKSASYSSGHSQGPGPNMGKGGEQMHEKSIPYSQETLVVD
Regarding `COc1cc(C(=O)NC2CCN(CC(=O)Nc3ccccc3)CC2)cc(OC)c1OC`, the inhibition (usually the change of the read-out against control, counted positive when it falls) is -5.74%.

As to `COc1cc(C(=O)NC2CC3CCC(C2)N3CC(=O)Nc2ccccc2)cc(OC)c1OC` (stereo not drawn), the inhibition was -14.1% and -9.09%.

With `COc1cc(C(=O)NC2CC3CCCC(C2)N3CC(=O)Nc2ccccc2)cc(OC)c1OC` (stereo not drawn), the inhibition is 11% and 14.6% and 16%.
